CCHF vOTU inh-1: CCHFV vOTU protease inhibitors, primary screen, biochemical, Pep-AMC substrate, fluorescence. Crimean-Congo hemorrhagic fever virus L polyprotein viral ovarian tumor (vOTU) protease …. AID 651958, 2012. 0.55% of 370,000 active. inhibition, % at 11.5 µM; in the data active = inhibition above about 30%; also: 0% = vehicle wells with enzyme and 100% = no enzyme wells
BoNT-A LC inh2: BoNT/A light chain protease inhibitors, primary screen, biochemical, flow cytometry, MLPCN library. Botulinum neurotoxin type A light chain protease (Clostridium botulinum A str. ATCC 3502). multiplex microsphere protease substrate cleavage. inhibition, % at 10 µM. 0.17% of 360,000 active. AID 588499, 2011; also: plate controls were buffer without enzyme for full effect and enzyme alone for no effect
BoNT F protease: BoNT/F light chain protease inhibitors, primary screen, biochemical, flow cytometry, MLPCN library | Botulinum neurotoxin type F light chain protease (Clostridium botulinum) | Multiplex microsphere protease cleavage assay | inhibition, % at 10 µM | 0.22% of 360,000 active | AID 588497, 2011; in the data active = inhibition above about 35%, passing the limit was not always enough; inconclusive = no clear call, values can overlap the other calls; also: plate controls were buffer without enzyme for full effect and enzyme alone for no effect
Bead autofluor: compound fluorescence in toxin protease inhibitor counterscreen. fluorescence intensity (test concentration not listed). AID 624483. 3.1% of 360,000 active. compound autofluorescence counterscreen, microsphere flow cytometry; active compounds read high; in the data active = fluorescence intensity above about 16000; inconclusive = no clear call, values can overlap the other calls
3CLpro inhibitor: SARS-CoV 3CLpro protease inhibitors, primary screen, biochemical, quenched FRET. Replicase polyprotein 1ab (Severe acute respiratory syndrome coronavirus), P0C6X7. recombinant SARS-CoV 3CLpro, quenched FRET peptide cleavage. inhibition, % at 6 µM. 0.14% of 290,000 active; in the data active = inhibition above about 12%
Anthrax LF prot: Bacillus anthracis LF protease inhibitors, primary screen, biochemical, multiplex microsphere, MLPCN library. inhibition, % at 10 µM. multiplex microsphere protease cleavage assay. Lethal factor (Bacillus anthracis), P15917. 0.12% of 360,000 active; also: plate controls were buffer without enzyme for full effect and enzyme alone for no effect
Target sequence (P15917 whole entry, looked up): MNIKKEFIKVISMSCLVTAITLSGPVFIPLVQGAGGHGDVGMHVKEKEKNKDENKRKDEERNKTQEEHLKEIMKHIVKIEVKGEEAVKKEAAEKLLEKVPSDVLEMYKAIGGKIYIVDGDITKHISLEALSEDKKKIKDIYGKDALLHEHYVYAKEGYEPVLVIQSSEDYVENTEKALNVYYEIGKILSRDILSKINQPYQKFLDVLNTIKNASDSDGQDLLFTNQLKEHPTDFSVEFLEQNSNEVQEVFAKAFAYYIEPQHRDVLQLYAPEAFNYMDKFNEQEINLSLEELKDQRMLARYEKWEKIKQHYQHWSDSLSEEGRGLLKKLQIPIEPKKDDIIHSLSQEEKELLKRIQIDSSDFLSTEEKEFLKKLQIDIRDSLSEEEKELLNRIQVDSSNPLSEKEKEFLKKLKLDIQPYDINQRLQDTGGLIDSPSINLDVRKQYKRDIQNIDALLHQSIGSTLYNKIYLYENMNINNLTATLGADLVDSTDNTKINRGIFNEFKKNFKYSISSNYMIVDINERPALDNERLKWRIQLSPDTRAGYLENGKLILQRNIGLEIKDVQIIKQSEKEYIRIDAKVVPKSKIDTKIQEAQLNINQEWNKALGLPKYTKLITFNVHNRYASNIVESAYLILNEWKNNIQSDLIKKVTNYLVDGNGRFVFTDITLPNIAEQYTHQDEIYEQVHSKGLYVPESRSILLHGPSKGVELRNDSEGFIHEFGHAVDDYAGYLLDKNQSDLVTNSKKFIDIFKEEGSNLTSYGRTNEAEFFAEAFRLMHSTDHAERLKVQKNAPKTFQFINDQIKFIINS
CCHF vOTU inh-2: CCHFV vOTU protease inhibitors, confirmation, biochemical, Pep-AMC substrate, fluorescence. inhibition, % at 11.5 µM. 17% of 1,900 active. AID 686976, 2013. shares compounds with CCHF vOTU inh-1. Recombinant CCHFV vOTU; in the data active = inhibition above about 30%
An asterisk follows results filed as active. Hits are enriched below; roughly 3.9% of the tested compounds scored in any of these assays. Rule as the data show it, unless noted: active = inhibition above about 30%; inconclusive = no clear call, values can overlap the other calls; inactive = below that.

For O=C(NCc1ccco1)c1ccc(-c2ccc(F)c(F)c2)c2ccoc12 the results were CCHF vOTU inh-1 -9.7, BoNT-A LC inh2 -0.4, BoNT F protease 2.4, Bead autofluor 3406 and Anthrax LF prot -3.8.
Screening CCc1cc[n+](C2=C([O-])c3ccccc3C(=O)/C2=N\S(=O)(=O)c2cccs2)cc1 returned CCHF vOTU inh-1 105.3*, BoNT-A LC inh2 5.3, BoNT F protease -19.0, Bead autofluor 2581, 3CLpro inhibitor 1.9, Anthrax LF prot 3.8 and CCHF vOTU inh-2 102.6*.
COc1ccccc1/C=C1\SC(=S)N(CCC(=O)Nc2ccc(C(=O)O)c(O)c2)C1=O was read as CCHF vOTU inh-1 34.5*, BoNT-A LC inh2 1.5, BoNT F protease 8.6, Bead autofluor 3758, 3CLpro inhibitor 3.3, Anthrax LF prot -2.6 and CCHF vOTU inh-2 16.0.
CC1CCN(CCCCOc2ccccc2F)CC1 was read as CCHF vOTU inh-1 -6.4, BoNT-A LC inh2 3.1, BoNT F protease -0.2, Bead autofluor 4189, 3CLpro inhibitor -2.8 and Anthrax LF prot 1.9.
`O=C(COc1ccc(S(=O)(=O)N2CCOCC2)cc1)NCCc1ccccc1` gave CCHF vOTU inh-1 -1.9, BoNT-A LC inh2 -0.6, BoNT F protease inconclusive, Bead autofluor 5843 and Anthrax LF prot -0.4.
For CCOC(=O)/C=C1\CN(Cc2cc(OC)c(OC)c(OC)c2)S(=O)(=O)c2ccc(C(F)(F)F)cc21 the results were CCHF vOTU inh-1 32.6*, BoNT-A LC inh2 -0.5, BoNT F protease -4.4, Bead autofluor 3950, 3CLpro inhibitor 1.3, Anthrax LF prot -9.7 and CCHF vOTU inh-2 3.4.
`NS(=O)(=O)c1ccc(CCNC(=O)CCc2nc3ccccc3s2)cc1` gave CCHF vOTU inh-1 -0.2, BoNT-A LC inh2 -1.2, BoNT F protease -3.7, Bead autofluor 4849, 3CLpro inhibitor 2.2 and Anthrax LF prot -2.1.
Screening OC(Cc1ccccc1Br)c1ncc(-c2ccc(Cl)cc2)[nH]1 (stereo not drawn) returned CCHF vOTU inh-1 1.8, BoNT-A LC inh2 -0.6, BoNT F protease -5.5, Bead autofluor 4189 and Anthrax LF prot 6.3.
CC(=O)N1CCOc2ccc(S(=O)(=O)Nc3cccc(C)c3)cc21 was read as CCHF vOTU inh-1 31.0*, BoNT-A LC inh2 0.2, BoNT F protease 1.2, Bead autofluor 5718, 3CLpro inhibitor -4.0, Anthrax LF prot -5.0 and CCHF vOTU inh-2 6.7.
`CC(C)C[C@H](NC(=O)c1nc[nH]c1C(=O)NCC(=O)OC(C)(C)C)C(=O)OCc1ccccc1` gave CCHF vOTU inh-1 30.5*, BoNT-A LC inh2 -0.4, BoNT F protease -2.9, Bead autofluor 4091, Anthrax LF prot -8.0 and CCHF vOTU inh-2 18.6.
CC(=O)Nc1ccc(S(=O)(=O)/N=C2\C(=O)c3ccccc3C([O-])=C2n2cc[n+](-c3ccccn3)c2)cc1 was read as CCHF vOTU inh-1 67.8*, BoNT-A LC inh2 -1.3, BoNT F protease -15.5, Bead autofluor 4872, 3CLpro inhibitor 2.0, Anthrax LF prot 1.2 and CCHF vOTU inh-2 58.1*.
Screening COc1cc2nc(SCc3ccc(C(F)(F)F)cc3)n(Cc3cccs3)c(=N)c2cc1OC returned CCHF vOTU inh-1 -0.6, BoNT-A LC inh2 0.3, BoNT F protease 6.1, Bead autofluor 8413, 3CLpro inhibitor -1.6 and Anthrax LF prot -15.6.
`O=C(CSc1nc2c(c(=O)[nH]1)CCC2)Nc1ccc(F)cc1` gave CCHF vOTU inh-1 -13.5, BoNT-A LC inh2 -1.4, BoNT F protease -12.3, Bead autofluor 4196, 3CLpro inhibitor -6.7 and Anthrax LF prot -2.5.
CC(C)C[C@@H](CNCC(=O)[C@H](C)NC(=O)c1[nH]cnc1C(=O)N[C@@H](C)CN)NC(=O)c1nc[nH]c1C(=O)N[C@@H](C)C(=O)O was read as CCHF vOTU inh-1 -11.1, BoNT-A LC inh2 0.4, BoNT F protease 4.8, Bead autofluor 3726 and Anthrax LF prot 2.8.
CC(C)NC(=O)C1(C)CCN1C(=O)C1(c2ccccc2)CCCC1 (stereo not drawn) was read as CCHF vOTU inh-1 1.2, BoNT-A LC inh2 -0.3, BoNT F protease 12.1, Bead autofluor 3776 and Anthrax LF prot -1.8.
Screening CCc1ccc(NC(=O)C(C)OC(=O)c2cc(=O)[nH]c3ccc(S(=O)(=O)Nc4ccc(F)cc4)cc23)cc1 (stereo not drawn) returned CCHF vOTU inh-1 -11.8, BoNT-A LC inh2 0.1, BoNT F protease -4.1, Bead autofluor 2190, 3CLpro inhibitor -0.4 and Anthrax LF prot -1.0.
CCCCCCCCN1CCS(=O)(=O)N(Cc2ccc(C)cc2)C(C(=O)OC)C1 (stereo not drawn) was read as CCHF vOTU inh-1 29.8* and CCHF vOTU inh-2 18.2.
O=C(NC1CCCCC1)C(c1ccccc1F)N(C(=O)c1csnn1)C1CCCC1 (stereo not drawn) was read as CCHF vOTU inh-1 65.2*, BoNT-A LC inh2 -2.9, BoNT F protease -4.3, Bead autofluor 3718, 3CLpro inhibitor -0.6, Anthrax LF prot 4.9 and CCHF vOTU inh-2 -5.5.
For COc1ccc(C2C(C(=O)N3CCCC3)c3cc(OC)c(OC)cc3C(=O)N2C)cc1OC (stereo not drawn) the results were CCHF vOTU inh-1 30.8*, BoNT-A LC inh2 1.4, BoNT F protease -3.4, Bead autofluor 9493, 3CLpro inhibitor -4.3, Anthrax LF prot -0.4 and CCHF vOTU inh-2 -23.0.
`COc1ccc(/C=C2/C(=O)N(c3ccccc3)N=C2C)cc1OC` gave CCHF vOTU inh-1 92.7*, BoNT-A LC inh2 3.7, BoNT F protease -20.6, Bead autofluor 3574, 3CLpro inhibitor 4.6, Anthrax LF prot -4.7 and CCHF vOTU inh-2 -19.8.
`NS(=O)(=O)c1ccc2c(c1)C(=NO)c1cc(S(N)(=O)=O)ccc1-2` gave CCHF vOTU inh-1 -13.4, BoNT-A LC inh2 -3.5, BoNT F protease 3.4, Bead autofluor 4015, 3CLpro inhibitor 0.8 and Anthrax LF prot -2.0.
CN1C(=O)C(=Cc2ccc(N3CCOCC3)o2)C(=O)N(C)C1=O was read as CCHF vOTU inh-1 29.5*, BoNT-A LC inh2 -0.6, BoNT F protease -3.8, Bead autofluor 2485, 3CLpro inhibitor 5.5, Anthrax LF prot 1.2 and CCHF vOTU inh-2 1.0.
CC(C)(C)OC(=O)NCCCC[C@H](NC(=O)c1[nH]cnc1C(=O)N[C@@H](Cc1ccccc1)C(=O)OCc1ccccc1)C(=O)OC(C)(C)C was read as CCHF vOTU inh-1 31.2*, BoNT-A LC inh2 -0.1, BoNT F protease -0.6, Bead autofluor 3863, Anthrax LF prot -1.0 and CCHF vOTU inh-2 12.6.
Cc1ccsc1/C=N\Nc1cn[nH]c(=O)c1Cl was read as CCHF vOTU inh-1 29.7*, BoNT-A LC inh2 0.2, BoNT F protease -3.5, Bead autofluor 4388, 3CLpro inhibitor 2.7, Anthrax LF prot -3.3 and CCHF vOTU inh-2 2.9.
`Cc1ccc(N/C=C2/Sc3ccccc3NC2=O)cc1` gave CCHF vOTU inh-1 30.6*, BoNT-A LC inh2 -1.5, BoNT F protease -6.4, Bead autofluor 2545, 3CLpro inhibitor 9.3, Anthrax LF prot -1.5 and CCHF vOTU inh-2 -8.8.

Compound activity deposited in PubChem BioAssay by several laboratories.
